rTrxR1 inhibitor: rat TrxR1 inhibition. 390,000 compounds, 1% hits. AID 588453. Potency, µM (doses to about 114 µM), inactives show at the top dose activity change, negative = inhibition, usual class: inhibitors. recombinant rTrxR1, NADPH fluorescence consumption, selenite substrate; note: % is set by controls: 0 for no effect and ±100 for the full control effect; nearly all actives have a fitted effect of over 65% in size
Target sequence (O89049 whole entry, looked up): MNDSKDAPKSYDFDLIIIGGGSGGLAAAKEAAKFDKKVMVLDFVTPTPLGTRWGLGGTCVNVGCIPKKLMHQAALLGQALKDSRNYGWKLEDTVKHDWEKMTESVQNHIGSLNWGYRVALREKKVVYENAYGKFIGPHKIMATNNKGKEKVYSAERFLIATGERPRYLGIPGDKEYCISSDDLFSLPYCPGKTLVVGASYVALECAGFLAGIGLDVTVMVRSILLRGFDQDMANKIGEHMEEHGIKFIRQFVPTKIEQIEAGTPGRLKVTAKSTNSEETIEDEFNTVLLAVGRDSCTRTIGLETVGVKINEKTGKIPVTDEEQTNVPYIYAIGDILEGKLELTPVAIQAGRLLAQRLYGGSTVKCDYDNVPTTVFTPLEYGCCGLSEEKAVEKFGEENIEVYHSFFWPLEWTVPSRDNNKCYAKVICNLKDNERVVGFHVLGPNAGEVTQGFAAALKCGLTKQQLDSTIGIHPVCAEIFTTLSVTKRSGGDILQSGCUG
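Rat TrxR1 (90 nM in the dispensed reagent) was pre-reduced with 400 uM NADPH for 5 min at room temperature, then incubated with compound for 15 min. After 400 uM selenite was added, NADPH fluorescence (Ex 340/Em 450 nm) was followed for 8 min.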
Nrf2 activator: activators of Nrf2 (ARE) signaling; AREc32 ARE-luciferase reporter (MCF7-derived line), luminescence, 24 h; Potency, µM (highest dose often 46.1 µM), inactives show at the top dose activation, usual class: activators; 410,000 compounds, 0.31% hits; AID 624171; note: % of control where 0% means no effect; nearly all actives have a fitted effect of over 65% in size
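For detection, Steady-Glo was added and plates sat 30 min at RT; before that, AREc32_Fluc cells grown overnight in OPTI-MEM/5% FBS had been treated with 23 nL compound for 24 hr at 37 deg C.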
A549 tox: kills or reduces viability of A549 cells in Nrf2 counter-screen; A549 ARE-Fluc cells, CellTiter-Fluor viability, 18-24 h; Potency, µM (top dose mostly 46 µM), without a hit: at the highest dose activity change, negative = cytotoxicity, hits mostly inhibitors; 390,000 compounds, 0.16% hits; note: % is set by controls: 0 for no effect and ±100 for the full control effect
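A549 ARE-Fluc cells in 5% FBS OPTI-MEM, 5000 cells/well, rested 2 h then exposed to compounds in concentration-response for 18-24 h at 37 °C. Viability by CellTiter-Fluor fluorescence (Ex 405/Em 525) after 30 min; luciferase luminescence (BugLite, 15 min, RT) read afterwards.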
GALK inhibitor: inhibitors of human galactokinase; Purified GALK, Kinase-Glo residual ATP luminescence; 270,000 compounds, 0.007% hits; Potency, µM (series often up to 57.5 µM), inactives show top-dose activity change, negative = inhibition, hits mostly inhibitors; P51570; note: % is set by controls: 0 for no effect and ±100 for the full control effect
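The enzyme phosphorylates galactose (100 uM) using ATP (35 uM); inhibition is detected as higher residual ATP, quantified by bioluminescence after 1 h reaction at room temperature, pH 8.0.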
TrxR1 substrate: rat thioredoxin reductase 1 substrate activity | O89049 | purified TrxR1 substrate turnover, NADPH consumption readout | Potency, µM (series often up to 114 µM), inactives show at the highest dose activity change, negative = substrate turnover | 390,000 compounds, 0.01% hits; note: % is set by controls: 0 for no effect and ±100 for the full control effect; nearly all actives have a fitted effect of over 50% in size
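Rat TrxR1, dispensed at 90 nM, was prereduced with 400 uM NADPH (final) for 5 min at ~22 deg C, then incubated with compound 15 min before 400 uM selenite. A first-read NADPH fluorescence drop versus no-compound background flagged substrates.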
Nrf2 inh: blocks Nrf2 signaling | Potency, µM (highest dose often 46 µM), without a hit: at the highest dose activity change, negative = inhibition, actives largely listed as inhibitors | AID 504444 | A549 ARE-Fluc reporter, luciferase luminescence, 18-24 h | 360,000 compounds, 2.1% hits; note: % is set by controls: 0 for no effect and ±100 for the full control effect; nearly all actives have a fitted effect of over 60% in size
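Cells were seeded and rested 2 h, then exposed to compounds for 18-24 h. CellTiter-Fluor was read first as a viability measure. BugLite was added 15 min before the final luminescent read of ARE-luciferase activity in A549 cells.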
Starred values were filed as active, the others as inactive; ? = inconclusive; . = not tested or not shown; [ ] = dose if it differs, or a comment. Shown are actives, neighbours in structure and some others; about 3% of the full set was active somewhere. Calls come from the whole dose curve; as a rule, active = well fitted curve in the direction sought with a large enough effect; inconclusive = small, poorly fitted or top-dose-only effect, or another doubt; inactive = no such curve, though single readings can be large; an effect the other way counts as inactive or inconclusive. Potency is the fitted concentration of half-maximal effect.

SMILES	rTrxR1 inhibitor	Nrf2 activator	A549 tox	GALK inhibitor	TrxR1 substrate	Nrf2 inh
CCOc1cc(/C=C2\SC(=N)N(c3nccs3)C2=O)ccc1OCCN1CCOCC1	-8%	0%[9.22 µM]	21µM*	.	-12%	18µM*
COc1ccc(NC(=S)NC(NC(=O)c2ccccc2Cl)C(Cl)(Cl)Cl)c([N+](=O)[O-])c1 (configuration not stated)	-25%	-1%	?	-2%	3%	?
Oc1ccc(C[C@H]2CNC(=S)N2CC2CCCN2C[C@H](Cc2ccc(O)cc2)N2C[C@H](Cc3ccc(O)cc3)N(CC3CCCCC3)C2=S)cc1 (some centres not stated)	11%	-3%	?	.	-3%	13µM*
Cc1ccc(OCc2nnc(-c3ccccc3)o2)cc1	12%	4%	15%	.	3%	?
CSCCC(NS(=O)(=O)c1cccs1)C(=O)Nc1ccc(C)c(Cl)c1 (configuration not stated)	-6%	3%	-3%	.	-7%	3%
COc1cc(OC)c(NC(=O)c2nn(C)c3c2COc2ccccc2-3)cc1Cl	16µM*	0%	6%	.	6%	?
O=C/C=C/c1c(-c2ccccc2)cc2oc3ccccc3cc1-2	45µM*	?	-2%	6%	-5%	?
CCOc1ccccc1NC(=O)CCc1nc(-c2cccc(C)c2)no1	21%	1%	13%	.	-8%	-28%
NS(=O)(=O)c1cc(C(=O)OCC(=O)Nc2ccccc2[N+](=O)[O-])ccc1Cl	-2%[57.1 µM]	2%	1%	0%	3%[57.1 µM]	-4%
Cc1ccc(NC(=O)c2cc3c([nH]c2=O)CC(C)(C)CC3=O)c(C)c1	22%	0%	-1%	.	12%	12%
Cc1cccc(NC(=O)CSc2nc3sc(C)cc3c(=O)n2C)c1	1%	6%	-9%	.	2%	23µM*
CC(C)(C)n1ncc2c(=O)n(Cc3ccc([S+](=O)([O-])N4CCOCC4)cc3)cnc21	-10%	.	.	.	-3%	.
CCOC(=O)c1cccc(NC(=O)Cn2c(=O)c3cccn3c3ccccc32)c1	1%	7%	0%	.	-3%[11.4 µM]	12µM*
O=S(=O)(c1ccc(-c2csc(=Nc3ccc(F)cc3)n2CCCCCCO)cc1)N1CCCC1	16%	-3%	?	.	-1%	23µM*
COCc1nnc(NC(=O)c2ccc(S(=O)(=O)N(C)c3ccccc3)cc2)o1	30%	-2%	4%	-2%	3%	?
COc1cccc(NC(=O)CN2C(=O)CSc3ccc(S(=O)(=O)N4CCCC4)cc32)c1	12%	4%	4%	.	-10%	-10%
Cc1ccc(C)c(N2CCN(CCCNC(=O)c3cnn(-c4ccc(F)cc4)c3C3CCN(C(=O)OC(C)(C)C)CC3)CC2)c1	9%	0%	18µM*	.	-8%	?
COC/C=C/C1=CC2=CC(=O)C(C)(OC(=O)c3ccco3)C(=O)C2=CO1 (configuration not stated)	.	.	.	-1%	.	.
Cc1ccnc(Sc2ccc([N+](=O)[O-])cc2[N+](=O)[O-])n1	20µM*	5%	?	-3%	6%	?
O=C(Nc1ccc(OC(F)F)cc1)c1ncc(Cl)c(Cl)c1Cl	24%[57.1 µM]	7.1µM*	6%	0%	-2%[57.1 µM]	1%
COc1cc(CNc2ccc(N3CCOCC3)cc2)ccc1OCC(=O)NC(C)(C)C	0%	3%	-2%	2%	2%	16µM*
CCCCC(=O)N1c2ccccc2C(C)(c2ccccc2)CC1(C)C (configuration not stated)	17%	-2%	9%	.	4%	12%
Cc1n[nH]c(=S)n1/N=C/c1ccc(-c2ccccc2[N+](=O)[O-])o1	-7%[57.1 µM]	10µM*	?	-2%	-14%	.
COCC(=O)Nc1nnc(SCC(=O)N2C(C)CCCC2C)s1 (configuration not stated)	41%[57.1 µM]	0%	0%	-3%	4%[57.1 µM]	1%
O=C(CSc1nc2ccccc2c(=O)[nH]1)Nc1ccc([N+](=O)[O-])cc1	-20%[57.1 µM]	-1%	-6%	.	-17%[57.1 µM]	16µM*
SMILES	rTrxR1 inhibitor	Nrf2 activator	A549 tox	GALK inhibitor	TrxR1 substrate	Nrf2 inh
COc1ccc(NS(=O)(=O)c2ccccc2)cc1NS(=O)(=O)c1ccccc1	.	.	-5%	.	.	-2%
Cc1ccc(OC(C)C(=O)N2CCN(CCc3ccncc3)CC2)cc1C (configuration not stated)	?	0%	0%	.	1%	18%
O=C(CCl)Nc1cccc(-c2cnc3ccccc3n2)c1	20µM*	?	-22%	-4%	-1%	-17%
COc1ccc(NC(=O)C2CCN(S(=O)(=O)c3ccc4c(c3)NC(=O)C(C)S4)CC2)cc1 (configuration not stated)	18%	1%	-3%	5%	3%	23µM*
O=C(CCl)N(c1ccccc1)C1CCS(=O)(=O)C1 (configuration not stated)	?	-3%	?	-2%	6%	23µM*
COc1cccc(C2C(C#N)=C(NC(=O)CCc3ccccc3)Oc3ccc4ccccc4c32)c1 (configuration not stated)	.	.	-3%	.	.	10%
CCC(C(=O)NCCC(C)C)N(C(=O)Cn1nnc(-c2ccc(C)cc2)n1)c1cccc(O)c1 (configuration not stated)	0%	-1%	-25%	.	-2%	?
CCCSc1oc(-c2cccs2)nc1S(=O)(=O)c1ccc(C)cc1	14%	1%	3%	.	18%	-15%[9.27 µM]
Nc1ccc(S(=O)(=O)c2cc(O)c3ccccc3c2O)cc1	2.8µM*	7%	0%	.	-10%	-3%
COCC(=O)N(CCc1ccccc1)Cc1cc2cc(C)ccc2nc1Cl	9%	0%	6%	1%	0%	0%
COc1ccc(-c2nc(C)c(CCNC(=O)c3cccs3)s2)cc1	3%[57.1 µM]	6%	0%	.	8%[57.1 µM]	.
C#CCSc1nc(-c2ccccc2)cc(C(F)(F)F)c1C#N	-14%	8.9µM*	2%	-1%	5%	-16%
Cc1cn2c(=O)cc(COC(=O)c3cccc(NC(=O)COc4ccccc4)c3)nc2s1	-3%[57.1 µM]	9%	2%	.	-2%[57.1 µM]	.
O=C(NCc1ccc2c(c1)OCO2)C(=O)NCC1OCCN1S(=O)(=O)c1ccc(Cl)cc1 (configuration not stated)	-8%	0%	-5%	0%	-6%	26µM*
Cc1ccc(NC(=O)OCC(F)(F)C(F)F)cc1NC(=O)OCC(F)(F)C(F)F	2%	2%	.	2%	-4%	18µM*
COc1ccc(/C=N/NC(=O)c2ccco2)cc1Cn1nc(C)cc1C	-9%	11%	1%	1%	-10%	-6%
Cc1ccc(N2C(=O)CC(Sc3ccccc3C(=O)O)C2=O)cc1 (configuration not stated)	?	6%	3%	-1%	-6%	-2%
CC1CCN(c2cc3c(cc2F)c(=O)c(S(=O)(=O)c2cccc(Cl)c2)cn3Cc2ccccc2)CC1	33%	-1%	2%	.	24%	?
C=CCNC(=O)c1cnn2c1NC(=C)C=C2C	30%	.	.	.	99%	.
CCOc1ccc(NC(=O)c2sc3nc4c(c(-c5ccc(OC)cc5)c3c2N)C(=O)CC(C)(C)C4)cc1	4%	-1%	-2%	.	0%	-18%

From PubChem BioAssay
